In all, about 290,000 compounds went through this assay and about 3,000 (1%) were called active. The sample holds actives, similar compounds and a random draw of the others, so the mix is not that of the screen. No rule for the calls is given here.
Biological target: Polyadenylate-binding protein 1 (Homo sapiens) (UniProt P11940)
Assay: PABP poly(A) RNA binding inhibitors, primary screen, biochemical, fluorescence polarization, uHTS (AID 2014);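 also: calls also rest on retests at 20 µM and on dose response follow-up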
Settings: stronger effect = higher value

Chain of Polyadenylate-binding protein 1 (Homo sapiens) (P11940 whole entry, looked up): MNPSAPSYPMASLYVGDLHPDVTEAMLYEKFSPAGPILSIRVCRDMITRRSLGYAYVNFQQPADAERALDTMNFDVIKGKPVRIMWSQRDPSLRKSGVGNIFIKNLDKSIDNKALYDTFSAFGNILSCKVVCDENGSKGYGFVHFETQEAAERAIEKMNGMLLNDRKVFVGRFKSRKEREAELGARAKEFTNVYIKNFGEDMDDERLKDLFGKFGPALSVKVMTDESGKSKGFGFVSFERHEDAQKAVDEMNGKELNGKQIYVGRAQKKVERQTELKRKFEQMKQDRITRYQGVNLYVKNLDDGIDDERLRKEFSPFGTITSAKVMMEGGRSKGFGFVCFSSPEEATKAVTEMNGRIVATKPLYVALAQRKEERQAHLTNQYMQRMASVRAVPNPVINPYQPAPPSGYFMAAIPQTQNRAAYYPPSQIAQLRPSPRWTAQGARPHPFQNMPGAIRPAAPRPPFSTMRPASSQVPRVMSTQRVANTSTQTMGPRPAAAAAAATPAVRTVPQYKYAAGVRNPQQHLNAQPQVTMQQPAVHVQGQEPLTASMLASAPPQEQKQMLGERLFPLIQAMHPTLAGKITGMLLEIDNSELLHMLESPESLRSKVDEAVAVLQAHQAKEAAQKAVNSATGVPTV

## O=C(c1cc(=O)c2ccccc2o1)N1CCN(c2ccccc2)CC1
At 35 µM
  inhibition: 4.7% (inactive)

## COCC(C)n1c(C)cc(C(=O)COc2ccc(C)nc2[N+](=O)[O-])c1C (stereo not given)
At 35 µM
  inhibition: -2.1% (active)
Confirmation repeats, at 20 µM
  inhibition: 57.1%

## COc1cc(CC(=O)NCc2cccs2)cc(OC)c1OC
At 35 µM
  inhibition: -5.2% (inactive)

## Cc1cccnc1CC(C)NC(=O)c1cc(COc2cncc(Cl)c2)on1 (stereo not given)
At 35 µM
  inhibition: -0.2% (inactive)

## COc1ccc(C2NC(=O)c3ccccc3N2)cc1 (stereo not given)
At 35 µM
  inhibition: 15.7% (inactive)

## CCN(CC(=O)NCc1cccs1)C(=O)c1ccccc1F
At 35 µM
  inhibition: -8.7% (inactive)

## COc1cc(NC(=O)CSc2ccc(-c3cccnc3)nn2)cc(OC)c1
At 35 µM
  inhibition: 15.1% (inactive)

## CCOc1ccc(NC(=O)c2cccc3c2C(=O)N(CC2CCCO2)C3)cc1 (stereo not given)
At 35 µM
  inhibition: -7.6% (inactive)

## CSc1ccc(/C=N/N2CCN(Cc3ccccc3Cl)CC2)cc1
At 35 µM
  inhibition: 3.3% (inactive)

## Cc1cc(C)c2c(-c3ccc(F)cc3)c(C#N)c(=O)n(C)c2n1
At 35 µM
  inhibition: -5.1% (inactive)

## CC(/C=N/NC(=O)c1cc(-c2ccc3ccccc3c2)n[nH]1)=C\c1ccco1
At 35 µM
  inhibition: 9.9% (inactive)
Confirmation repeats, at 20 µM
  inhibition: 8.9%

## Oc1ccc(C2Nc3cccc4cccc(c34)N2)cc1
At 35 µM
  inhibition: 69.2% (active)

## Cc1cc(C)n(Cc2cnc(N3CCOCC3)s2)n1
At 35 µM
  inhibition: 55% (active)
Confirmation repeats, at 20 µM
  inhibition: 89.9%

## Cc1cc(=O)oc(C)c1C(=O)NCCN(C)Cc1ccccc1
At 35 µM
  inhibition: -13.8% (inactive)

## Cc1ccc(C(=O)NCC(=O)NCc2cc(=O)n(C)c(=O)n2C)cc1
At 35 µM
  inhibition: 1.4% (inactive)

## COc1ccc(NC(=O)/C(C#N)=C\c2cc(OC)c(OCc3ccc(C(=O)O)cc3)cc2Br)cc1
At 35 µM
  inhibition: 7.9% (inactive)

## CCOc1cccc(=O)c2c(C)n(CC3CCCO3)c(C)c12 (stereo not given)
At 35 µM
  inhibition: 92.6% (active)

## Cc1cc(Cl)c2oc(C(=O)NC(C)c3ccncn3)c(C)c2c1 (stereo not given)
At 35 µM
  inhibition: -10% (inactive)

## COc1cc(/C=C(\C#N)C(=O)Nc2ccc3ccccc3c2)c([N+](=O)[O-])cc1OC
At 35 µM
  inhibition: -2.3% (active)
Confirmation repeats, at 20 µM
  inhibition: 70.5%

## COc1ccc(NC(=O)C(CC(C)C)NC(=O)C2CCC(C)CC2)cc1 (stereo not given)
At 35 µM
  inhibition: -2.9% (inactive)

## COc1ccccc1NC(=O)CSc1nnc(C)n1CC1CCCO1 (stereo not given)
At 35 µM
  inhibition: 9.2% (inactive)

## COC(=O)CCCC1=CC2=C(c3ccccc3)C(=O)C(C)(OC(=O)C3CCCC3)C(=O)C2=CN1c1ccc(OC)cc1 (stereo not given)
At 35 µM
  inhibition: 12.6% (inactive)

## O=C(NC1CC1)C(Cc1ccccc1)NS(=O)(=O)c1ccccc1F (stereo not given)
At 35 µM
  inhibition: -3.9% (inactive)

## Cc1cc(=O)oc(C)c1C(=O)Nc1cnc2ccccc2c1
At 35 µM
  inhibition: 104% (active)

## Brc1ccccc1CN1CCC(Cc2ccccc2)CC1
At 35 µM
  inhibition: 0.9% (inactive)

## Fc1cc(F)c2nc(N3CCOCC3)sc2c1
At 35 µM
  inhibition: 6.9% (inactive)

## Cc1ccc(N2NC(=O)/C(=C/C=C/c3ccco3)C2=O)cc1C
At 35 µM
  inhibition: 12.2% (inactive)

## O=C(c1ccc(S(=O)(=O)N2CCOCC2)cc1)N1CCN(c2ccccc2)CC1
At 35 µM
  inhibition: 3.8% (inactive)

## CC(C)(C)NC(=O)CSc1nnc(NC(=O)CCc2ccccc2)s1
At 35 µM
  inhibition: -1.7% (inactive)

## COc1ccc(N2C(=O)C3CCCN3C2c2cccc(OC)c2)cc1 (stereo not given)
At 35 µM
  inhibition: -1.1% (inactive)

## Cc1cc(=O)n2[nH]c(-c3cccc(Cl)c3)cc2n1
At 35 µM
  inhibition: 1.6% (inactive)

## Cc1ccc(C2Nc3cccc4cccc(c34)N2)cc1
At 35 µM
  inhibition: 39.9% (inactive)

## Cc1cccc(N=C2NC(=O)/C(=C/c3cn(C)c4ccccc34)S2)c1
At 35 µM
  inhibition: -3.5% (inactive)

## Cn1cc(CNC(=O)c2ccc(OC3CCN(Cc4ccccn4)CC3)cc2)cn1
At 35 µM
  inhibition: 9.6% (inactive)

## O=C(c1ccc(CS(=O)(=O)c2ccccc2)o1)N1CCN(c2ccccc2)CC1
At 35 µM
  inhibition: 28.3% (active)
Confirmation repeats, at 20 µM
  inhibition: 62.1%

## Cc1cccc(C(=O)NNC(=O)CSc2nnc(C(C)C)n2C)c1
At 35 µM
  inhibition: 0.1% (inactive)

## CCOc1ccccc1NC(=O)Cc1cccs1
At 35 µM
  inhibition: 4.2% (inactive)

## COc1ccc(S(=O)(=O)c2c[nH]c(=S)[nH]c2=O)cc1Cl
At 35 µM
  inhibition: 26% (inactive)

## CCOC(=O)C1=C(CCc2ccccc2)NC(=O)NC1c1ccc2ccccc2c1 (stereo not given)
At 35 µM
  inhibition: -1% (inactive)

## Cc1cccc2c1cnn2C(=O)CCC(=O)NC1CCCCC1
At 35 µM
  inhibition: -10.3% (inactive)

## COCc1cc(=O)n2[nH]c(C)c(-c3ccccc3)c2n1
At 35 µM
  inhibition: 8.4% (inactive)

## O=C(NCCCc1ccccc1)C1CCC(=O)N(CCc2ccc(Cl)cc2)C1 (stereo not given)
At 35 µM
  inhibition: 2.3% (inactive)

## COc1ccc(-c2csc(Nc3ccc(O)cc3)n2)cc1
At 35 µM
  inhibition: 6.1% (inactive)

## O=C(NCc1ccccc1)C1CCN(C(=O)Cc2ccccc2)CC1
At 35 µM
  inhibition: 0% (inactive)

## Cn1c(N)cc(-c2ccc(F)cc2)c(C#N)c1=O
At 35 µM
  inhibition: 59.1% (active)
Confirmation repeats, at 20 µM
  inhibition: 69.9%

## Cc1ccccc1-n1cc(CNC(=O)C2CCC(=O)N(C3CC3)C2)cn1 (stereo not given)
At 35 µM
  inhibition: -10.9% (inactive)

## O=C1CCN(CCc2ccccc2)CCN1CCOc1ccccc1
At 35 µM
  inhibition: 7.2% (inactive)

## Cc1cccc(N2CCN(C(C)C(=O)N3CCc4ccccc43)CC2)c1C (stereo not given)
At 35 µM
  inhibition: -1.2% (inactive)

## Cc1ccc(SCCSc2ncccn2)cc1
At 35 µM
  inhibition: 8.3% (inactive)

## Cc1ccc(OCC(=O)c2cc(C)n(Cc3ccco3)c2C)c([N+](=O)[O-])n1
At 35 µM
  inhibition: 40.8% (inactive)
Confirmation repeats, at 20 µM
  inhibition: 34.4%

## COc1cc(/C=C(/NC(=O)c2ccccc2)C(=O)Nc2cccc(O)c2)c([N+](=O)[O-])cc1OC
At 35 µM
  inhibition: -0.9% (inactive)

## CCc1c(C)nc2cc(-c3cccs3)[nH]n2c1=O
At 35 µM
  inhibition: 3.2% (inactive)

## COc1ccc(CCn2c(-c3ccco3)nc3nc4ccccc4nc32)cc1OC
At 35 µM
  inhibition: 12.4% (inactive)

## CCN(CC(=O)NCc1cccs1)C(=O)c1cccc(S(=O)(=O)Nc2ccccc2OC)c1
At 35 µM
  inhibition: 60.4% (active)
Confirmation repeats, at 20 µM
  inhibition: 70.6%

## CCCCC1=CC2=CC(=O)C(C)(OC(=O)CC)C(=O)C2=CN1CCCOC(C)C (stereo not given)
At 35 µM
  inhibition: 34.8% (active)
Confirmation repeats, at 20 µM
  inhibition: 51.1%

## COC(=O)CCCC1=CC2=CC(=O)C(C)(OC(=O)c3cccs3)C(=O)C2=CN1CC(C)C (stereo not given)
At 35 µM
  inhibition: 36.8% (active)
Confirmation repeats, at 20 µM
  inhibition: 67.3%

## CC1CCN(S(=O)(=O)c2ccc3c(c2)n(C)c(=O)n3C)CC1
At 35 µM
  inhibition: -1.1% (inactive)

## c1coc(-c2nc3nc4ccccc4n3nc2-c2ccco2)c1
At 35 µM
  inhibition: 63.7% (active)

## COc1ccc(OC)c(Nc2nc(-c3ccc(O)c(O)c3)cs2)c1
At 35 µM
  inhibition: 88.7% (active)

## CC1CCCCC1NC(=O)CCS(=O)(=O)c1ccc2c(c1)NC(=O)CO2 (stereo not given)
At 35 µM
  inhibition: 3.9% (inactive)

## Cc1ccc(N=C2NC(=O)/C(=C/C=C/c3ccco3)S2)cc1C
At 35 µM
  inhibition: -2.9% (active)
Confirmation repeats, at 20 µM
  inhibition: 92%

## CCOC(=O)CNC(=O)CSc1ncccc1-c1nc2ccccc2[nH]1
At 35 µM
  inhibition: 0.2% (inactive)

## CC1CCN(C(=O)c2ccc3c(=O)n4c(nc3c2)CCCCC4)CC1
At 35 µM
  inhibition: 3.8% (inactive)

## Cc1nc(N2CCOCC2)sc1C(=O)NN
At 35 µM
  inhibition: 18.5% (inactive)

## COCCn1c(N)c(N(Cc2ccccc2)C(=O)C2CCCCC2)c(=O)[nH]c1=O
At 35 µM
  inhibition: 4.9% (inactive)

## Cc1cccc(N(C(=O)Cn2nnc(-c3ccc(C)o3)n2)C(C(=O)NC2CCCC2)c2ccncc2)c1 (stereo not given)
At 35 µM
  inhibition: 11.1% (inactive)

## COCCN1C=C2C(=O)C(C)(OC(=O)C3CCCC3)C(=O)C=C2C=C1c1ccsc1 (stereo not given)
At 35 µM
  inhibition: 61% (active)

## O=C1NC(c2cccc(Cl)c2)Nc2ccccc21 (stereo not given)
At 35 µM
  inhibition: -16.8% (inactive)

## O=S1(=O)CCN(Cc2ccccc2Cl)CC1
At 35 µM
  inhibition: 33.1% (active)
Confirmation repeats, at 20 µM
  inhibition: 64.5%

## CC(/C=N/NC(=O)c1ccncc1)=C\c1ccco1
At 35 µM
  inhibition: 14.8% (inactive)

## C=CCn1c(=O)c(C(=O)NCc2ccc3c(c2)OCO3)c(O)c2ccccc21
At 35 µM
  inhibition: -7.7% (inactive)

## COc1cccc(CC(=O)Nc2nc(-c3ccc(OC)c(OC)c3)cs2)c1
At 35 µM
  inhibition: 3.9% (inactive)

## Cc1cc(=O)oc(C)c1C(=O)NCc1ccc(F)cc1
At 35 µM
  inhibition: 28.4% (inactive)

## C/C(=C\c1ccco1)C1Nc2cccc3cccc(c23)N1
At 35 µM
  inhibition: 116% (active)

## COc1ccc(CNC(=O)CN(Cc2ccccc2Cl)C(=O)c2csnn2)cc1
At 35 µM
  inhibition: 4.9% (inactive)

## COC(=O)CCCC1=CC2=CC(=O)C(C)(OC(=O)c3cccs3)C(=O)C2=CN1CC1CC1 (stereo not given)
At 35 µM
  inhibition: 32.8% (inactive)

## COc1cc(CO)ccc1OCC(=O)Nc1cccc2ccccc12
At 35 µM
  inhibition: -6.9% (inactive)

## O=C(c1ccco1)N1CCN(Cc2cccc(C(F)(F)F)c2)CC1
At 35 µM
  inhibition: 6.5% (inactive)

## COc1ccc(O)c(C(=O)c2cnc3c(c2)c(-c2ccc(F)cc2)c(C#N)c(=O)n3C)c1
At 35 µM
  inhibition: 7.5% (inactive)

## COc1ccc2oc(=O)cc(CN3CCOCC3)c2c1
At 35 µM
  inhibition: 10.8% (inactive)

## COc1cccc(C2Nc3cccc4cccc(c34)N2)c1
At 35 µM
  inhibition: 25.6% (active)
Confirmation repeats, at 20 µM
  inhibition: 72.2%

## Cc1cc(=O)n2[nH]c(-c3sccc3-n3c(C)ccc3C)cc2n1
At 35 µM
  inhibition: 31.1% (active)
Confirmation repeats, at 20 µM
  inhibition: 94.5%

## CCc1ccc(N2CC(C(=O)N3CCCCCC3)CC2=O)cc1 (stereo not given)
At 35 µM
  inhibition: -12.2% (inactive)

## Cc1cc(Cl)c2oc(C(=O)N3CCC(O)(c4ccccc4)CC3)c(C)c2c1
At 35 µM
  inhibition: 3.6% (inactive)

## Cc1ccc(OCC(=O)NC(C)c2ccccc2)c([N+](=O)[O-])n1 (stereo not given)
At 35 µM
  inhibition: 51.1% (inactive)
Confirmation repeats, at 20 µM
  inhibition: -6.6%

## CN(C(=O)CN1C(=O)S/C(=C\c2ccccc2F)C1=O)C1CCS(=O)(=O)C1 (stereo not given)
At 35 µM
  inhibition: 11.1% (inactive)

## O=Cc1cn(-c2ccccc2)nc1-c1ccccn1
At 35 µM
  inhibition: -6.6% (inactive)

## CC(C)(O)C#Cc1ccc(CN2CCC(CO)(CCc3ccccc3)CC2)cc1
At 35 µM
  inhibition: -2.8% (inactive)

## Cc1ccc(C(=O)NC2CCN(C(=O)Nc3ccccc3Cl)CC2)cc1
At 35 µM
  inhibition: 8.2% (inactive)

## Cn1c(-c2ccco2)nc2cc3ccccc3cc21
At 35 µM
  inhibition: 4% (inactive)

## O=c1ccn(Cc2ccccc2Cl)cc1
At 35 µM
  inhibition: 7.8% (inactive)

## CC(=O)c1ccc(OC(=O)N2CCOCC2)cc1
At 35 µM
  inhibition: -1.2% (inactive)

## CCOC(=O)C1(CCOc2ccccc2)CCN(Cc2cc(OC)cc(OC)c2)CC1
At 35 µM
  inhibition: 10.8% (inactive)

## CC(=O)c1ccccc1OCc1ccc(C(=O)c2ccccc2)cc1
At 35 µM
  inhibition: 0.6% (inactive)

## Cc1cc(C(=O)NCCc2ccc(Cl)cc2)c(C)o1
At 35 µM
  inhibition: 0% (inactive)
